KB-3-1 tox = qHTS assay for MDR1-selective chemotherapeutics: Primary screen using the parental adenocarcinoma cell KB-3-1. 1.4% of 400,000 active. Potency, µM (highest dose often 46.1 µM), usual class: cytotoxic. AID 1347075, 2019. KB-3-1 viability, CellTiter-Glo ATP luminescence, 72 h; note: nearly all actives have a fitted effect of over 60% in size
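Cytotoxicity in the drug-sensitive parental line KB-3-1 was scored as loss of CellTiter-Glo luminescence following 72 h incubation with compound. Values come from curve fitting of normalized concentration-response data.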
DT40 TDP1 CPT = qHTS for Inhibitors of human tyrosyl-DNA phosphodiesterase 1 (TDP1): qHTS in cells in presence of CPT; chicken DT40 Tdp1-/-;hTDP1 cells + 20 nM CPT, ATP luminescence, 48 h; Potency, µM (highest dose often 46.2 µM), without a hit: top-dose activity change, negative = growth inhibition, hits mostly inhibitors; 12% of 420,000 active; note: nearly all actives have a fitted effect of over 55% in size
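Chicken DT40 Tdp1-/- cells complemented with human TDP1, 400 cells/well, exposed to compounds plus 20 nM camptothecin for at least 48 h at 37 C; viability read as ATP content by CellTiter-Glo luminescence.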
KB-V1 MDR tox = qHTS assay for MDR1-selective chemotherapeutics: Primary screen using the drug-selected MDR subline cells KB-V1 | Potency, µM (highest dose often 46.1 µM), hits mostly cytotoxic | AID 1347076, 2019 | 3.4% of 400,000 active | KB-V1 MDR cells viability, CellTiter-Glo, 72 h; note: nearly all actives have a fitted effect of over 60% in size
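Readout: CellTiter-Glo luminescence, 10 min after addition. Cells: KB-V1 MDR subline, 72 h at 37 degrees C with compound. Analysis: corrected, normalized data fitted to concentration-effect curves.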
HT1080 IDH1KD tx = qHTS for induction of synthetic lethality in tumor cells producing 2HG: qHTS for the HT-1080-IDH1KD cell line; HT-1080 IDH1 knockdown viability, ATP luminescence, 48 h; Potency, µM (series often up to 46.1 µM), inactives show at the top dose activity, negative = toxicity, most hits filed as cytotoxic; 2% of 360,000 active; AID 686971, 2013;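 note: 0% = DMSO wells and -100% = cell-free medium wells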
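HT-1080-IDH1KD cells (IDH1 knocked down), 750/well in RPMI with 5% FBS, treated with compound 48 h at 37 degrees C. Viability by CellTiter-Glo luminescence, normalised to DMSO and no-cell wells; concentration-response curves classed.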
DT40 TDP1 no CPT = qHTS for Inhibitors of human tyrosyl-DNA phosphodiesterase 1 (TDP1): qHTS in cells in absence of CPT. Potency, µM (doses to about 46.2 µM), without a hit: at the top dose activity change, negative = growth inhibition, actives largely listed as inhibitors. AID 686978, 2013. 15% of 420,000 active. DT40 Tdp1-/- hTDP1 cells, no CPT, ATP luminescence, 48 h; note: nearly all actives have a fitted effect of over 55% in size
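Growth of hTDP1-complemented DT40 Tdp1-knockout cells is measured by ATP luminescence after at least 48 hr compound exposure at 37 °C, with DMSO substituting for the 20 nM CPT used in the parallel screen.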
HT1080NT lethal = qHTS for induction of synthetic lethality in tumor cells producing 2HG: qHTS for the HT-1080-NT fibrosarcoma cell line; Potency, µM (top dose mostly 46.1 µM), inactives show top-dose activity, negative = less viability, most hits filed as cytotoxic; 1.6% of 360,000 active; HT-1080-NT fibrosarcoma viability, CellTiter-Glo ATP luminescence, 48 h;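 note: NT is the 2HG producing partner of a matched IDH1 knockdown line; 0% = DMSO-treated cells and -100% = media-only wells without cells; nearly all actives have a fitted effect of over 55% in size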
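Viability by CellTiter-Glo luminescence after 48 h compound exposure at 37C of HT-1080-NT cells (750/well, RPMI, 5% FBS). % activity scaled between DMSO wells and medium-only wells, then curve-fitted and categorized by curve class.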
An asterisk follows results filed as active; i = inactive; ? = inconclusive; . = no result shown; [ ] = remark or other dose. Sampled rows, rich in hits. Any-hit rate of the full collection: about 19%. Calls come from the whole dose curve; as a rule, active = well fitted curve in the direction sought with a large enough effect; inconclusive = small, poorly fitted or top-dose-only effect, or another doubt; inactive = no such curve, though single readings can be large; an effect the other way counts as inactive or inconclusive. Unless noted, % is set by controls: 0 for no effect and ±100 for the full control effect; potency is the fitted concentration of half-maximal effect.

SMILES	KB-3-1 tox	DT40 TDP1 CPT	KB-V1 MDR tox	HT1080 IDH1KD tx	DT40 TDP1 no CPT	HT1080NT lethal
CCC(C)NC(=O)C1c2ccccc2C(=O)N1Cc1ccc(F)cc1 (stereo not drawn)	i	-2%	i	2%	2%	3%
CCO[C@@H]1OC(C(=O)Nc2ccccc2)=C[C@H](c2ccc(C(F)(F)F)cc2)[C@H]1CCCO	?	?	i	-12%	?	0%
CC1CCN(C(=O)CN2C(=O)NC(C)(c3ccc4ccccc4c3)C2=O)CC1 (stereo not drawn)	i	18µM*	i	-1%	16µM*	4%
NC1=NC[C@H](Cc2ccc(O)cc2)N1CCC12CC3CC(CC(C3)C1)C2	?	8.2µM*	i	-16%	?	-17%
O=C(NCCCN1CCOCC1)C(=O)N/N=C/c1ccc2c(c1)OCO2	i	-1%	i	10%	-14%	-1%
O=C(CSc1nccc(=O)[nH]1)Nc1cccc(S(=O)(=O)N2CCOCC2)c1	i	4%	i	11%	-17%	5%
Cc1ccc(S(=O)(=O)c2c(N)n(Cc3ccco3)c3nc4ccccc4nc23)cc1C	?	?	23µM*	?	?	?
CCOC(=O)c1c(NC(=O)Cc2ccccc2)sc2c1CCN(CC)C2	i	?	i	-21%	?	5%
CC(NC(=O)c1ccco1)c1nnc2n1CCN(Cc1ccc(N(C)C)cc1)CC2 (stereo not drawn)	.	-3%	.	.	-14%	.
CC(C)COc1ccc(Nc2ncnc3ccc(Br)cc23)cc1	i	12µM*	?	.	?	.
CCOc1ccc2[nH]c(=O)c(C(c3nnnn3C3CCCCC3)N3CCN(C)CC3)cc2c1 (stereo not drawn)	i	?	i	-11%	-15%	-7%
CCc1ccccc1NC(=O)c1ccc(Cn2nc(N3CCN(c4ccccc4)CC3)ccc2=O)o1	i	15µM*	i	.	12µM*	.
CCCOc1ccc(C2C(=O)N(C3CCCCCC3)CC(=O)N2CCC2=CCCCC2)cc1OC (stereo not drawn)	.	-12%	.	.	-20%	.
COC(=O)c1cc(C)nc2c1c(=O)nc(SCc1cc(C)ccc1C)n2C1CC1	i	-9%	i	.	?	.
O=C(CCN1C(=O)S/C(=C\c2ccccc2)C1=O)N1CCCCC1	i	?	i	-1%	?	0%
OC[C@@H]1CN(Cc2ccccc2)C[C@H](n2cnc3c(NCc4ccc(F)cc4)ncnc32)O1	i	?	?	6%	?	-15%
Cc1ccc(NC(=O)c2c(C)oc3c2C2=NCCN2C=N3)cc1F	i	?	i	.	?	.
Cc1ccccc1NC(=O)/C(=C/c1ccccc1)c1ccccc1	i	21µM*	i	-9%	12µM*	2%
CC(C)(C)OC(=O)N1CCC(c2c(C(=O)N3CCN(C4CCCCC4)CC3)cnn2-c2cccc(Cl)c2)CC1	i	16µM*	i	.	23µM*	.
Cn1c(SCC(=O)N2CCN(c3ccccc3)CC2)nnc1-c1c[nH]c2ccccc12	i	?	i	-17%	?	-5%
Cc1ccc(S(=O)(=O)CCC(=O)Nc2nc(-c3ccccn3)cs2)cc1	?	6.5µM*	i	-24%	5.8µM*	-28%
CC1(C)C2CCC(C2)C1(C)NC(=O)CNC1CCCCC1 (stereo not drawn)	i	?	i	5%	10µM*	-4%
C[C@H](CO)N1C[C@H](C)[C@@H](CN(C)Cc2ccc(-c3ccccc3)cc2)Oc2c(NS(=O)(=O)c3cccs3)cccc2C1=O	i	18µM*	i	-9%	?	-28%
Cc1cccc(NC(=O)CSc2nnc(C)c(C)n2)c1	i	1%	i	25%	7%	20%
CC(C)c1ccc2[nH]c(O)c(N=NC(=O)c3cccc(S(=O)(=O)N4CCCCC4)c3)c2c1	?	12µM*	2.3µM*	4%	9.2µM*	6%
SMILES	KB-3-1 tox	DT40 TDP1 CPT	KB-V1 MDR tox	HT1080 IDH1KD tx	DT40 TDP1 no CPT	HT1080NT lethal
COc1ccc(CCn2c(N)c(C#N)c3nc4ccccc4nc32)cc1OC	i	21µM*	?	-9%	13µM*	-12%
Cc1cccc(CS(=O)(=O)c2ncc(Cl)c(C(=O)NCc3ccc4c(c3)OCO4)n2)c1	i	2.9µM*	i	-17%	4.6µM*	-13%
Cc1cc(C(=O)C(C)Sc2cccc[n+]2[O-])c(C)n1-c1ccc(Cl)cc1 (stereo not drawn)	?	2.9µM*	21µM*	23µM*	2.9µM*	?
CCOC(=O)C(=O)N(C)c1c(CC)nc2c(OCCC3CCCCC3)cccn12	i	?	i	-21%	18µM*	-8%
COc1ccc(CNC(=O)Nc2ccc3c(c2)N(C)C(=O)c2ccccc2S3)cc1	.	?	.	.	21µM*	.
Nc1ccc(C(=O)c2cccs2)cc1[N+](=O)[O-]	i	-11%	i	-1%	-25%	22%
CC1CCCN(Cc2nc3c(c(=O)n(C)c(=O)n3C)n2CCCc2ccccc2)C1 (stereo not drawn)	i	21µM*	?	-1%	18µM*	-2%
O=C(Cc1ccc2c(c1)OCO2)N1CCOc2ccc(CN3CCOCC3)cc2C1	.	2%[9.04 µM]	.	.	-17%	.
CN(C(=O)CSc1nc2ccccc2n1CC(=O)NCc1ccc(F)cc1)c1ccc(F)cc1	i	?	i	.	?	.
Nc1ccc2oc(-c3ccccc3Cl)cc(=O)c2c1O	7.3µM*	?	?	5%	?	5%
N#CC1C(=O)c2ccccc2C1c1ccccc1 (stereo not drawn)	i	?	i	12µM*	?	?
COc1cc(C(O)c2nc(-c3cccc(C(F)(F)F)c3)cs2)ccc1F (stereo not drawn)	i	16µM*	i	?	?	?
Cc1nn2c(NC(C)C)c3c(nc2c1-c1ccccc1)CCC3	i	?	i	-2%	?	-20%

Screens deposited in PubChem by National Center for Advancing Translational Sciences (NCATS).
